Source: PubChem BioAssay
Hits are enriched below; roughly 2.6% of the tested compounds scored in any of these assays.
Jurkat NFkB inh – lowers PMA/ionomycin-induced NF-kB signal in Jurkat cells | PMA/ionomycin-induced NF-kB luciferase reporter, luminescence | inhibition, % at 4 µM | hit rate 0.53% among 330,000 | AID 435003; in the data active = inhibition above about 50%
697 NFkB inh – lowers PMA/ionomycin-induced NF-kB signal in 697 B cells; 697 B-cell NF-kB luciferase reporter, 16 h; inhibition, % at 4 µM; hit rate 0.33% among 330,000; in the data active = inhibition above about 35%
TAG inh – inhibitors of triacylglycerol accumulation; H9c2 cells, Nile Red lipid (TAG) fluorescence; cells loaded with 200 µM oleic acid; inhibition, % at 12.5 µM; hit rate 0.66% among 230,000;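 active = pattern-corrected inhibition of lipid staining of at least 50% with the nuclear-stain viability signal not falling by more than 50%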
COUP-TFII inh – inhibitors of human COUP-TFII (NR2F2); P24468; HEK293T NGFI-A luciferase reporter, luminescence; inhibition, % at 8.6 µM; hit rate 0.7% among 370,000; AID 686940;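 active = inhibition above a per-plate cutoff, mean inhibition of test wells between control levels plus 3 SD, cut at about 38% in these data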;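 also: cells cotransfected with COUP-TFII expression vector driving the NGFI-A reporter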
Target sequence (P24468 whole entry, looked up): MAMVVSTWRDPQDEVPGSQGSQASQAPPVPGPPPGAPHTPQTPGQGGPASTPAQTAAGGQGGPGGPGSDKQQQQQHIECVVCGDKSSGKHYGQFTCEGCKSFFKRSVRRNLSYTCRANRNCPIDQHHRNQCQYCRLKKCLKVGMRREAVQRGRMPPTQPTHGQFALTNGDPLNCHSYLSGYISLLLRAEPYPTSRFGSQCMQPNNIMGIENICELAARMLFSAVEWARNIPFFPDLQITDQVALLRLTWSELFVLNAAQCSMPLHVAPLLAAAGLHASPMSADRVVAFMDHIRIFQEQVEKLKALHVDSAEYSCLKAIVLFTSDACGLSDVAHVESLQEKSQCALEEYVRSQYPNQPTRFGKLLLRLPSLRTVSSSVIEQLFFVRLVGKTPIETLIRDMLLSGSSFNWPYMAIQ
Gli-Sufu antag – blocks Gli-Sufu signaling in a luciferase reporter | Sufu-KO-LIGHT fibroblasts, Gli luciferase reporter luminescence | inhibition, % at 5 µM | hit rate 0.74% among 340,000;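 active = inhibition above about 55%, limit read from the data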
Cardio protect – myocardial damage modulation in H9c2 cells | AID 588492 | hit rate 0.63% among 360,000 | H9c2 cardiomyocytes, H2O2 injury protection, ATPLite, 2 h | protection from H2O2 cell death, % at 20 µM;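 active = compounds giving at least 50% protection of heart cells from peroxide-induced death in the single-dose screen, raw or plate-pattern-corrected value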
Gal4-VP16 ctr – VP16 inhibition counter-screen for COUP-TFII; HEK293 Gal4-VP16 luciferase reporter, luminescence; shares compounds with COUP-TFII inh; AID 687007; hit rate 25% among 2,500; inhibition, % at 8.5 µM; in the data active = inhibition above about 13%
NR2F2 inh conf – COUP-TFII (NR2F2) inhibition, confirmation assay | HEK293 NGFI-A luciferase reporter, luminescence | hit rate 45% among 2,500 | shares compounds with COUP-TFII inh | inhibition, % at 8.5 µM;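 active = mean inhibition over three repeats above a set limit taken from the earlier primary screen, cut at about 38% in these data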
Of the large screens only hits and unclear results are named; the others gave an inactive call (follow-up assays come after a bar, where shown).

CC(=O)O[C@H]1C[C@@H]2OC3C=C(C)CCC3(C)[C@@]1(C)[C@@]21CO1 (some centres not stated)	COUP-TFII inh 76.7, Gli-Sufu antag 66.0 (no result: Jurkat NFkB inh, 697 NFkB inh) | Gal4-VP16 ctr 16.0 | NR2F2 inh conf 72.1
CC(N)C(=O)NC1C2C(=C(O)CC(O)C2O)C(=O)OC1(C)C(Cl)Cl (configuration not stated)	COUP-TFII inh 76, Gli-Sufu antag 76 (no result: Jurkat NFkB inh, 697 NFkB inh) | Gal4-VP16 ctr inactive | NR2F2 inh conf 57
NC(Cc1ccc(F)cc1)c1csc(Nc2ncccn2)n1 (configuration not stated)	none (no result: Jurkat NFkB inh, 697 NFkB inh, Gli-Sufu antag)
COC(=O)C1(F)C(=O)NC(=O)NC1O (configuration not stated)	none (no result: Jurkat NFkB inh, 697 NFkB inh, TAG inh, Gli-Sufu antag, Cardio protect)
CC(C)C(C(=O)NC(C)(C)C)N1C(=O)CN=C(c2ccccc2)c2ccccc21 (configuration not stated)	none (no result: Jurkat NFkB inh, 697 NFkB inh, TAG inh, Gli-Sufu antag, Cardio protect)
COc1ccc(-c2cc(-c3ccccc3)[n+](C)c(-c3ccccc3)c2)cc1	COUP-TFII inh 45.5 | Gal4-VP16 ctr 15.6 | NR2F2 inh conf 52.7
O=c1c2ccccc2nc(/C=C/c2ccc3c(c2)OCO3)n1-c1ccccc1	none (no result: TAG inh)
C=C1[C@@H](C)C2[C@H](Cc3ccccc3)NC(=O)[C@]23[C@H](OC(C)=O)/C=C/[C@@](C)(O)C(=O)[C@@H](C)C/C=C/[C@H]3[C@@H]1O (some centres not stated)	none (no result: Jurkat NFkB inh, 697 NFkB inh, TAG inh, Gli-Sufu antag, Cardio protect)
O=c1[nH]c(CN2CCNCC2)nc2ccccc12	none (no result: TAG inh)
O=c1c2ccccc2nc(/C=C/c2ccccn2)n1-c1ccccc1	none
O=P1(NCCCl)OCCC(OO)N1CCCl (configuration not stated)	none (no result: Jurkat NFkB inh, 697 NFkB inh, TAG inh, Gli-Sufu antag, Cardio protect)
Cc1cccc(C)c1-n1nnnc1C(c1cccc2ccccc12)N1CCC2(CC1)C(=O)NCN2c1ccccc1 (configuration not stated)	none (no result: Jurkat NFkB inh, 697 NFkB inh, TAG inh, Gli-Sufu antag)
CC(=O)OC1CC(OC2C(O)CC(OC3C(O)CC(OC4CCC5(C)C(CCC6C5CC(O)C5(C)C(C7=CC(=O)OC7)CCC65O)C4)OC3C)OC2C)OC(C)C1OC1OC(CO)C(O)C(O)C1O (configuration not stated)	COUP-TFII inh 79 (no result: Jurkat NFkB inh, 697 NFkB inh) | Gal4-VP16 ctr 52 | NR2F2 inh conf 76
COC(=O)C(O)(c1ccc(N=Cc2ccccc2O)c(C)c1)C(F)(F)F (configuration not stated)	none (no result: TAG inh)
CC(O)C1C=CC=CC(=O)OC2CC3OC4C5OC5(C)C(O)CC4(COC(=O)C(O)C(C)CCO1)C2(C)C31CO1 (configuration not stated)	COUP-TFII inh 92.0, Gli-Sufu antag 91.9 (no result: Jurkat NFkB inh, 697 NFkB inh) | Gal4-VP16 ctr 24.7 | NR2F2 inh conf 92.3
CC12CCC(O)CC1CCC1C2CCC2(C)C(C3=CC(=O)OC3)CCC12O (configuration not stated)	COUP-TFII inh 72 (no result: Jurkat NFkB inh, 697 NFkB inh) | Gal4-VP16 ctr 45 | NR2F2 inh conf 72
O=C(N/N=C/c1c(O)n(CCC2=CCCCC2)c(=O)[nH]c1=O)c1ccccc1	none (no result: TAG inh)
CSCCC(c1nnnn1Cc1ccccc1)N1CCC2(CC1)C(=O)NCN2c1ccccc1 (configuration not stated)	none (no result: Jurkat NFkB inh, 697 NFkB inh, TAG inh, Gli-Sufu antag)
O=c1[nH]c2ccccc2n1C1CCN(C(c2ccccc2OC(F)(F)F)c2nnnn2Cc2ccccc2)CC1 (configuration not stated)	COUP-TFII inh 42.0 (no result: Jurkat NFkB inh, 697 NFkB inh, TAG inh, Gli-Sufu antag) | Gal4-VP16 ctr 14.9 | NR2F2 inh conf inactive
CC(NC(=O)OCc1ccccc1)P(=O)(Oc1ccccc1)Oc1ccccc1 (configuration not stated)	none (no result: Jurkat NFkB inh, 697 NFkB inh, TAG inh, Gli-Sufu antag, Cardio protect)
COC(=O)C1=C(c2ccc(-c3ccccc3)c(F)c2)C[C@@H]2CC[C@H]1N2C(=O)NCCOc1ccccc1	none
CC12Nc3ccccc3C(=O)N1Cc1cnnn1-c1ccccc12 (configuration not stated)	none (no result: Jurkat NFkB inh, 697 NFkB inh, TAG inh, Gli-Sufu antag, Cardio protect)
COC1C(O)C(C)OC(OC2CCC3(C)C(CCC4C3C(O)CC3(C)C(C5=CC(=O)OC5)CCC43O)C2)C1O (configuration not stated)	COUP-TFII inh 77 (no result: Jurkat NFkB inh, 697 NFkB inh) | Gal4-VP16 ctr 54 | NR2F2 inh conf 79
CCCOC(=O)c1ccc(-[n+]2c(-c3ccccc3)cc(-c3ccccc3)cc2-c2ccccc2)cc1	COUP-TFII inh 54.9 | Gal4-VP16 ctr 22.5 | NR2F2 inh conf 48.1
O=C(Nc1ccncc1)c1cccn(Cc2ccccc2)c1=O	COUP-TFII inh 65.8 | Gal4-VP16 ctr inactive | NR2F2 inh conf 51.2
COC(=O)C1=C(c2ccc(-c3ccccc3)c(F)c2)C[C@@H]2CC[C@H]1N2C(=O)N1CCC(O)CC1	none
